Compounds without any hit were thinned out: in the full panel of roughly 83,000, 20% have a hit.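 Single-concentration screen, 48 h exposure, 96-well plates. Endpoint: percent growth. Below 10 = active.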 Active and inactive are the calls of the source.

This test has as its system HL-60(TB) leukemia. Nature of the test: NCI-60 one-dose screen, 48 h (100 = growth as untreated, 0 = no growth, -100 = all killed). The conditions noted are these: 10 µM unless noted.
Consider `Cn1cnc([N+](=O)[O-])c1/C=C1\Oc2ccc(Br)cc2C1=O`, for which the growth is 75.5% (inactive).
For `COc1ccc(-c2nc3sccn3c2-c2ccnc(S(C)(=O)=O)n2)cc1` the value was 55.4% (inactive).
In the case of `Cc1nn(-c2ccccc2)c(Oc2c(Cl)cccc2Cl)c1/C=N/N=c1\sc2ccccc2n1C`, the growth was 43.1% (inactive).
In the case of `O=C(O)C1(Cc2cccc(Nc3nccs3)n2)CCC(Oc2cccc(Cl)c2F)CC1` (stereo not given), the growth is 50.7% (inactive).
With `CCCCCc1c(C)[nH]c(/C=C2\N=C(c3ccc[nH]3)C=C2CC)c1C`, the growth is -62% (active).
In the case of `CN(C)CCCN(Cc1ccccc1O)C(=S)Nc1ccc(Cl)cc1`, the growth was 103% (inactive).
With `COc1cc(/C=C\C(=O)O)ccc1OCc1ccccc1` the figure was 122% (inactive); with `COc1ccc(-c2nc3sccn3c2-c2ccnc(NCCCNS(=O)(=O)c3ccc(F)cc3)n2)cc1`, -3.74% (active); with `COc1cc2c(cc1NC(=O)C(Cl)Cl)-c1ccc(NC(=O)C(Cl)Cl)cc1C2`, -14.5% (active).
With `CC1(C)NC(=O)c2[nH]c3c(Cl)c(Cl)ccc3c2C1C#N` (stereo not given) the figure was 65.4% (inactive).
As to `COc1ccc(N2CCN(CC(=O)N3CCN(c4nnc(-c5ccc(Cl)cc5)c(-c5ccc(Cl)cc5)n4)CC3)CC2)cc1`, the growth is -19.9% (active).
For `COC(=O)c1c(C(=O)OC)c2ccc3c4ncccc4ccc3n2c1C(=O)c1ccc(C)cc1`, the growth was 91.8% (inactive).
Consider `O=C(Cc1nc2cc(Cl)c(Cl)cc2nc1CC(=O)c1ccccc1)c1ccccc1`, for which the growth is 29.7% (inactive).
In the case of `COc1cc(C(=O)NNC(=O)c2ccccc2C(=O)O)cc(OC)c1OC`, the growth is 5.84% (active).
With `CCCC1CCCCN1C(=O)OCC(C)C` (stereo not given) the figure was 107% (inactive); with `C/C(O)=C(\C=N\C(N)=S)C(=O)Nc1ccccc1`, 105% (inactive).
Turning to `COc1ccc(/C=C2\CN(C(=O)C(Cl)Cl)C/C(=C\c3ccc(OC)c(OC)c3)C2=O)cc1OC`, the growth was -11.4% (active).
Turning to `COc1ccc2c(O)c(/C=C3\N=Nc4ccccc43)oc2c1C[C@H]1CCNC[C@H]1F`, the growth was 14.4% (inactive).
In the case of `Cc1ccccc1NC(=O)c1cc2ccccc2cc1O`, the growth was 0.175% (active).
Take `COc1ccc(Cn2cc3c(c2)-c2oncc2CC3)cc1OC`: the growth was 2.83% (active).
Take `CCN1C(=O)N(c2ccccc2)C2Nn3c(s/c(=C4\C(=O)N(C(C)C)c5ccccc54)c3=O)=NC21` (stereo not given): the growth is 97.8% (inactive).
For `CCCCCCCCCCC1CO1` (stereo not given), the growth is 104% (inactive).
For `CCCSc1ccc2nc(NC(=O)OC)[nH]c2c1` the value was 7.7% (active); for `c1ccc(Cn2cc3c(c2)-c2oncc2CC3)cc1`, 11.5% (inactive); for `CCCc1cc(=O)n2c(C(=O)Nc3ccc(F)cc3)c(C(=O)Nc3ccc(F)cc3)sc2n1`, 106% [30 µM] (inactive).
In the case of `CC(C)C1=C[C@@]23CC[C@H]4[C@](C)(COCCC#N)CCC[C@]4(C)[C@H]2C[C@@H]1[C@@H]1[C@H]3[C@@H](OCCC#N)CC[C@@H]1OCCC#N`, the growth was -42.7% (active).
In the case of `CCN=C1C=CC(=C(c2ccc(N)cc2)c2ccc(N(CC)CC)c(C)c2)C=C1`, the growth is -11% (active).
As to `COc1cc(C2CC(c3ccc(Nc4nc(Nc5ccc(F)cc5)nc(Nc5ccc(Cl)cc5)n4)cc3)=NN2C(C)=O)cc(OC)c1OC` (stereo not given), the growth is 35.2% (inactive).
As to `COc1ccc(-c2cn[nH]c2-c2cc(OC)c3c(c2)OCO3)cc1`, the growth was -29% (active).
On to `C/C(=N\NC(=S)Nc1ccccc1)c1ccccn1`, for which the growth is 3.23% (active).
In the case of `O=C(O)c1cc(C(F)(F)F)cc(C(F)(F)F)c1`, the growth is 88.2% (inactive).
For `CN(C)c1ccc2cc(-c3ccccc3F)c(N)nc2c1` the value was 5.36% (active); for `Cc1ccsc1C(=O)CC(=O)C(F)(F)C(F)(F)C(F)(F)F`, 107% (inactive).
Consider `Cc1cc(N/N=C/c2ccccn2)nc2ccccc12`, for which the growth is -12.8% (active).
Consider `CC(=O)Oc1cccc(OC(C)=O)c1OC(C)=O`, for which the growth is 103% (inactive).
With `Clc1ccc(/C=N\N=C\c2ccc(Cl)c(Cl)c2)cc1Cl` the figure was 135% (inactive); with `COc1ccc(CCCc2c3[n+](cc4c(OC)c(OC)ccc24)CCc2cc4c(cc2-3)OCO4)cc1`, 36.6% (inactive).
`COC(=O)[C@]12CC[C@@H](C)[C@H](C)[C@@H]1C1=CC[C@@H]3[C@@]4(C)C[C@@H](OC(C)=O)[C@H](OC(C)=O)[C@@](C)(COC(C)=O)[C@@H]4[C@H](O)C[C@@]3(C)[C@]1(C)CC2`: the growth is -10.2% (active).
Take `N[C@H](C(=O)O)[C@@H]1CC(Cl)=NO1`: the growth was 34.9% [20 µM] (inactive).
For the compound `CC(=O)C1Cc2ccccc2C1=O` (stereo not given), the growth was 97.4% (inactive).

The values above are taken from PubChem BioAssay (NCI).
